# ROS inducer – cancer cell ROS induction; ROS induction (% of piperlongumine), % at 10 µM; U2OS ROS induction, H2DCF-DA fluorescence; 2% of 46,000 active; in the data active = ROS induction above about 79%, passing the limit was not always enough
# YB-1 expression – YB-1 expression inhibition. 0.37% of 30,000 active. U2OS, qRT-PCR YB-1 vs CDIP delta delta Cp, 16 h; stronger effect = higher value; zero = DMSO, each unit about twofold. delta delta Cp (YB-1 minus CDIP) (test concentration not listed);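 active = delta delta Cp rounded down to an integer at or above 3, about 3 SD of DMSO wells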;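 note: higher means less YB-1 transcript or more CDIP transcript relative to DMSO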
# Hits are given with their value; i = inactive; nt = not tested or not shown. Sampled rows, rich in hits. Any-hit rate of the full collection: about 2.3%.
SMILES,ROS inducer,YB-1 expression
COCCOC(=O)N1C(=O)[C@@]2(c3cc(C#CCCO)ccc31)[C@H](c1ccccc1OCCO)N1[C@H](c3ccccc3)[C@H](c3ccccc3)OC(=O)[C@H]1[C@@H]2C(=O)NC[C@H](O)c1ccccc1,i,i
COC(=O)c1ccc(NC(=O)C(C)NS(=O)(=O)c2ccc(Cl)cc2)cc1 (configuration not stated),i,nt
Cc1cc(C(=O)Nc2cccc3c2O[C@H](CN(C)Cc2ccc(C(=O)Nc4ccccc4N)cc2)[C@H](C)CN([C@H](C)CO)C3=O)n(C)n1,i,i
COc1ccc(CN(C)C[C@H]2Oc3c(NS(=O)(=O)c4ccc(OC)cc4)cccc3C(=O)N([C@H](C)CO)C[C@@H]2C)cc1,i,i
C[C@@H]1CN([C@@H](C)CO)C(=O)c2cccc(NS(C)(=O)=O)c2O[C@H]1CN(C)Cc1ccc(Oc2ccccc2)cc1,i,i
C[C@H](CO)N1C[C@H](C)[C@@H](CN(C)Cc2ccc(Oc3ccccc3)cc2)Oc2c(NS(C)(=O)=O)cccc2C1=O,91.9,i
C=CCNC(=O)[C@@H]1[C@H]2C(=O)O[C@H](c3ccccc3)[C@H](c3ccccc3)N2[C@H](c2ccc(O)cc2)[C@@]12C(=O)N(C(=O)OCCOC)c1ccccc12,i,i
C[C@@H]1CN([C@H](C)CO)C(=O)c2cccc(NS(C)(=O)=O)c2O[C@H]1CN(C)Cc1ccc(-c2ccccc2)cc1,i,i
CCN1CCN(C(=O)C2CCN(S(=O)(=O)c3ccc4c(c3)nc(C)n4C3CCCC3)CC2)CC1,i,nt
COc1ccc(Cn2nnc3c(=O)[nH]c(C4CCCN(S(=O)(=O)c5ccccc5)C4)nc32)cc1 (configuration not stated),139.1,nt
C[C@H]1CN([C@@H](C)CO)C(=O)Cc2cc(NC(=O)C3CCCCC3)ccc2O[C@H]1CN(C)CC1CCCCC1,i,i
C[C@H]1CN([C@@H](C)CO)C(=O)Cc2cc(NC(=O)Nc3ccccc3)ccc2O[C@@H]1CN(C)CC1CCCCC1,i,i
Cc1noc(C)c1S(=O)(=O)Nc1ccc2c(c1)C(=O)N([C@H](C)CO)C[C@H](C)[C@@H](CN(C)S(=O)(=O)c1c(C)noc1C)OCCCC[C@@H](C)O2,i,i
CCN1C(=O)/C(=C\c2ccc(N(C)C)cc2Cl)OC1=S,929,nt
O=C1O[C@@H](c2ccccc2)[C@@H](c2ccccc2)N2[C@@H](c3ccc(OCCO)cc3)[C@]3(C(=O)Nc4ccc(C#CCCO)cc43)[C@@H](C(=O)N3CCCCCCC3)[C@H]12,i,i
COc1ccc(OC(=O)CCN2C(=O)C3C4C=CC(C4)C3C2=O)cc1 (configuration not stated),i,nt
O=S(=O)(c1ccc(Cl)cc1)N1CCc2ccccc21,86.8,i
COCCOC(=O)N1C(=O)[C@@]2(c3ccccc31)[C@H](C(N)=O)[C@H]1C(=O)O[C@H](c3ccccc3)[C@H](c3ccccc3)N1[C@@H]2c1ccccc1OCCO,i,i
C[C@@H]1CN([C@@H](C)CO)C(=O)c2cccc(NS(C)(=O)=O)c2O[C@H]1CN(C)S(=O)(=O)c1cn(C)cn1,i,i
C[C@@H]1CN([C@@H](C)CO)C(=O)Cc2cc(NC(=O)Nc3ccccc3)ccc2O[C@@H]1CN(C)CC1CCCCC1,95,i
Cc1ccc(S(=O)(=O)NC(C)C(=O)Nc2ccccc2F)cc1 (configuration not stated),i,nt
CCOC(=O)C1C(=S)NC(N)=C(C#N)C12CCCCC2 (configuration not stated),i,nt
COCCOC(=O)N1C(=O)[C@@]2(c3ccccc31)[C@H](C(N)=O)[C@H]1C(=O)O[C@H](c3ccccc3)[C@H](c3ccccc3)N1[C@@H]2c1ccc(OCCO)cc1,123.9,i
COc1ccc(CN2C(=O)c3cccc4cccc(c34)C2=O)cc1S(=O)(=O)N1CCCCCC1,i,nt
C[C@H](CO)N1C[C@H](C)[C@H](CN(C)Cc2ccc(-c3ccccc3)cc2)Oc2ccc(NS(=O)(=O)c3ccc(Cl)cc3)cc2CC1=O,142,i
SMILES,ROS inducer,YB-1 expression
CC(C)=CCOc1cc(C)cc2oc(=O)cc(-c3ccccc3)c12,84.1,nt
Cc1ccc(-c2nn(CCC(=O)O)cc2/C=C2\SC(N)=NC2=O)cc1,i,nt
CC/C=C\CC1C(=O)C=C/C1=C/CCCCCCC(=O)O (configuration not stated),i,i
COc1cc(C)c(Br)cc1S(=O)(=O)NCCN1CCOCC1,142,nt
COc1cc2c(cc1OC)CN(C(=O)[C@H]1[C@@H]3C(=O)O[C@@H](c4ccccc4)[C@@H](c4ccccc4)N3[C@@H](c3ccccc3OCCO)[C@]13C(=O)Nc1ccc(C#CC4=CCCCC4)cc13)CC2,87,i
CCOc1ccc(S(=O)(=O)N2CCCCC2)cc1-c1nc2c(C(C)(C)C)nn(C)c2c(=O)[nH]1,170,nt
COc1ccc(/C=C2\OC(=S)N(C)C2=O)cc1,i,nt
N#CCSc1nc2c(sc3ccccc32)c(=O)n1CCCN1CCOCC1,i,nt
COCCOC(=O)N1C(=O)[C@@]2(c3cc(C#Cc4ccc(OC)cc4)ccc31)[C@H](C(N)=O)[C@H]1C(=O)O[C@H](c3ccccc3)[C@H](c3ccccc3)N1[C@@H]2c1ccc(OCCO)cc1,i,i
Cc1cc(C(=O)Nc2cccc3c2O[C@@H](CN(C)Cc2ccc(C(=O)Nc4ccccc4N)cc2)[C@H](C)CN([C@H](C)CO)C3=O)n(C)n1,i,i
COc1ccc(CN(C)C[C@@H]2Oc3ccc(NC(=O)Nc4ccc(C(F)(F)F)cc4)cc3C(=O)N([C@H](C)CO)C[C@H]2C)cc1,i,i
Cc1ccc(S(=O)(=O)N[C@@H](Cc2ccccc2)C(=O)CCl)cc1,78.6,i

# High-throughput results as filed in PubChem.
